Test results: the supplement of paper PMC10477191
± gives the standard deviation of the averaged measurements.

The compounds below were run on Drosophila virilis antennal basiconic sensillum AB1 (assay: odor-evoked OSN spike response (post minus pre-stimulus); higher = stronger neuronal excitation). Conditions: odor dilution: 10^-4.
Protocol: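 Single sensillum recordings from antennal basiconic sensilla of D. virilis. A 500 ms pulse of odorant (10^-4 in mineral oil or DMSO) was delivered; the response is the change in spike frequency between the 1 s pre- and post-stimulus windows (spikes/s).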

| Compound | odor-evoked OSN spike response [spikes/s] |
| --- | --- |
| CC(C)=O [acetone] | 73.5 ± 24 |
